PubChem BioAssay (NCATS)
Results filed as inconclusive are left out. A call without a number means that no potency is given here. A number with no mark means an inactive call. The source made the active and inactive calls. Calls come from the whole dose curve; as a rule, active = well fitted curve in the direction sought with a large enough effect; inconclusive = small, poorly fitted or top-dose-only effect, or another doubt; inactive = no such curve, though single readings can be large; an effect the other way counts as inactive or inconclusive.

Assays:
[1] = qHTS assay for measurement of the activity of small molecule inhibitors on Zika virus induced Caspase-3 activity in human iPSC derived neural progenitor cells (hNPCs) (AID 1224857); note: nearly all actives have a fitted effect of over 65% in size
Outline: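 Caspase-3/7 induction by a 6-hour ZIKV infection was quantified with a luminescent Caspase-Glo 3/7 reagent incubated 30 minutes at room temperature. Compounds were preincubated with hNPCs for 1 hour; inhibition was calculated against uninfected and infected control wells.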

[2] = qHTS assay to identify small molecule inhibitors of chordoma cells - UCH-1 (AID 1259355); note: nearly all actives have a fitted effect of over 55% in size
Outline: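 Screening used approved and investigational drugs in 15-point titration against 800 seeded cells per well. A fixed combination of auranofin with camptothecin, doxorubicin, rubitecan and topotecan followed compound addition, and growth was scored by CellTiter-Glo after 48hr.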

[3] = P-glycoprotein substrates identified in KB-8-5-11 adenocarcinoma cell line, qHTS therapeutic library screen (AID 1346987); conditions: outcome: dose series up to 44.5 µM; note: series mostly up to about 44 µM; nearly all actives have a fitted effect of over 65% in size
Outline: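 Compounds are pinned in dose-response onto KB-8-5-11 cells (500 cells/well, colchicine-free medium) and left 72 h at 37 degree C. CellTiter-Glo luminescence then yields AC50 values.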

[4] = NS1 protein of Zika virus - qHTS assay to identify small molecule inhibitors in human HEK 293 cells (AID 1347053); note: series mostly up to about 46 µM; nearly all actives have a fitted effect of over 55% in size
Outline: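 Readout was TR-FRET using paired anti-NS1 antibodies after 24 h infection of HEK 293 cells with ZIKV MR766 (MOI = 0.5). Compound preceded virus by 1 h; reduced signal reflects lower NS1 expression.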

[5] = qHTS of pediatric cancer cell lines to identify multiple opportunities for drug repurposing: Primary screen for TC32 cells (AID 1347089); note: nearly all actives have a fitted effect of over 60% in size
Outline: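 In the primary qHTS, MIPE compounds were tested at 11 concentrations (0.78 nM to 46 µM) and NPC compounds at 8 (0.59 nM to 46 µM) on TC32 cells for 48 h. CellTiter-Glo luminescence gave viability.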

[6] = qHTS of pediatric cancer cell lines to identify multiple opportunities for drug repurposing: Primary screen for DAOY cells (AID 1347090); note: series mostly up to about 46 µM; nearly all actives have a fitted effect of over 55% in size
Outline: (§1)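 Viability measured as metabolically active cells via CellTiter-Glo luminescence following 48 hours of compound exposure, 11-point dilutions in confirmatory testing. 500-1,000 cells/well plated 5 hours before dosing; controls were DMSO and 2.3 µM bortezomib.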

[7] = qHTS of pediatric cancer cell lines to identify multiple opportunities for drug repurposing: Primary screen for SJ-GBM2 cells (AID 1347091)
Outline: as §1

[8] = qHTS of pediatric cancer cell lines to identify multiple opportunities for drug repurposing: Primary screen for A673 cells (AID 1347092); note: nearly all actives have a fitted effect of over 45% in size
Outline: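 48 h compound exposure, A673, 500-1,000 cells/well, 37 degrees C/5% CO2. MIPE: 11-point, 0.78 nM-46 µM; NPC: 8-point, 0.59 nM-46 µM (final). Readout CellTiter-Glo luminescence after 15 min RT.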

[9] = qHTS of pediatric cancer cell lines to identify multiple opportunities for drug repurposing: Primary screen for SK-N-MC cells (AID 1347093); note: potency is the fitted concentration of half-maximal effect
Outline: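 Metabolically active cells were quantified by ATP-dependent luminescence (CellTiter-Glo, 15 min at room temperature) following 48 h treatment. Cells had been plated at 500-1,000 per well and settled for 5 h beforehand.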

[10] = qHTS of pediatric cancer cell lines to identify multiple opportunities for drug repurposing: Primary screen for BT-37 cells (AID 1347094); note: series mostly up to about 57 µM
Outline: (§2)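 Viability was measured as metabolically active cells after 48 hours of treatment, read by CellTiter-Glo luminescence. Compounds were tested at multiple final concentrations, giving concentration-response curves.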

[11] = qHTS of pediatric cancer cell lines to identify multiple opportunities for drug repurposing: Primary screen for NB-EBc1 cells (AID 1347095)
Outline: as §2

[12] = qHTS of pediatric cancer cell lines to identify multiple opportunities for drug repurposing: Primary screen for U-2 OS cells (AID 1347096); note: nearly all actives have a fitted effect of over 50% in size
Outline: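 Viability after 48 h compound treatment at 37C, 500-1,000 cells/well, read as ATP luminescence with CellTiter-Glo. Primary screens used 11-point (MIPE, 0.78 nM-46 µM) or 8-point (NPC, 0.59 nM-46 µM) final concentrations; follow-up screens used 11-point dilutions.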

[13] = qHTS of pediatric cancer cell lines to identify multiple opportunities for drug repurposing: Primary screen for Saos-2 cells (AID 1347097); note: nearly all actives have a fitted effect of over 40% in size
Outline: as §2

[14] = qHTS of pediatric cancer cell lines to identify multiple opportunities for drug repurposing: Primary screen for SK-N-SH cells (AID 1347098);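 note: DMSO served as neutral control and bortezomib at 2.3 µM as positive control; nearly all actives have a fitted effect of over 65% in size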
Outline: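 Cells (500-1,000/well) rested 5 h, then received compounds for 48 h; metabolically active cells were measured by CellTiter-Glo luminescence. Final concentrations spanned up to 46 µM (MIPE, 11-point) or 0.59 nM-46 µM (NPC, 8-point) in primary screens, 11-point in follow-ups.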

[15] = qHTS assay to identify small molecule inhibitors of chordoma cells - UCH-2 (AID 1259356); note: series mostly up to about 46 µM

Row | Compound | outcome [1] | outcome [2] | outcome [3] | outcome [4] | outcome [5] | outcome [6] | outcome [7] | outcome [8] | Potency [9] | outcome [10] | outcome [11] | outcome [12] | outcome [13] | outcome [14] | outcome [15] | activity, negative = inhibition [2]
1 | O=C(NCCCN1CCOCC1)c1ccc(Cl)cc1 | inactive | inactive | inactive | inactive | inactive | inactive | inactive | inactive | inactive | inactive | inactive | inactive | inactive | inactive |  | 
2 | C[C@@H](N)C(=O)O | inactive | inactive | inactive | inactive |  | inactive | inactive | inactive | inactive | inactive | inactive | inactive | inactive | inactive | inactive | 
3 | NS(=O)(=O)c1cc(C2(O)NC(=O)c3ccccc32)ccc1Cl (centres undefined) | inactive | inactive | inactive | inactive | inactive | inactive | inactive | inactive | inactive | inactive | inactive | inactive | inactive | inactive | inactive | 
4 | O=C(Cn1ccnc1[N+](=O)[O-])NCCO | inactive | inactive | inactive | inactive | inactive | inactive | inactive | inactive | inactive | inactive | inactive | inactive | inactive |  | inactive | 
5 | CNc1c2c(nn1C)CCCC2 | inactive | inactive | inactive | inactive |  | inactive | inactive | inactive | inactive | inactive | inactive | inactive | inactive | inactive | inactive | 
6 | COc1ccc(Cc2cnc(N)nc2N)cc1OC | inactive | inactive | inactive | inactive | inactive | inactive | inactive | inactive | 7.5 µM (active) | inactive | inactive | inactive | inactive |  | inactive | 
7 | CC(C(=O)O)c1ccc2c(c1)Cc1cccnc1O2 (centres undefined) | inactive | inactive | inactive | inactive | inactive | inactive | inactive | inactive | inactive | inactive | inactive | inactive |  | inactive | inactive | 
8 | Cc1cccc(C)c1NC(=O)CC12CCCN1CCC2 | inactive | inactive | inactive | inactive |  | inactive | inactive | inactive | inactive | inactive | inactive | inactive | inactive |  | inactive | 
9 | O=C(O)c1ccccc1OP(=O)(O)O | inactive |  | inactive | inactive | inactive | inactive | inactive | inactive | inactive | inactive | inactive | inactive | inactive | inactive | inactive | -7.01% [at 1.88 µM]
10 | O=C(O)Cc1cn(-c2ccccc2)nc1-c1ccc(Cl)cc1 | inactive | inactive | inactive | inactive | inactive | inactive | inactive | inactive |  | inactive |  | inactive | inactive |  | inactive | 
11 | Cc1ccc2c(c1)c1c3n2CCNC3CCC1 (centres undefined) | inactive | inactive | inactive | inactive |  | inactive | inactive | inactive | inactive | inactive | inactive | inactive | inactive | inactive | inactive | 
12 | CC1(c2ccccc2)OC(C(=O)O)=CC1=O (centres undefined) | inactive | inactive | inactive | inactive | inactive | inactive | inactive | inactive | inactive | inactive | inactive | inactive | inactive | inactive | inactive | 
13 | COC(=O)c1ccc(O)cc1 | inactive | inactive |  | inactive |  | inactive | inactive | inactive | inactive | inactive | inactive | inactive | inactive | inactive | inactive | 
14 | CCCCCC(N)=O | inactive | inactive | inactive | inactive | inactive | inactive | inactive | inactive | inactive | inactive | inactive | inactive | inactive | inactive | inactive | 
15 | CN1C[C@@H]2C[C@H]1CN2c1cc2c(cc1F)c(=O)c(C(=O)O)cn2C1CC1 | inactive | inactive |  | inactive | inactive | inactive | inactive | inactive | inactive | inactive | inactive | inactive | inactive | inactive | inactive | 
16 | CCCCC1(COC(=O)CCC(=O)O)C(=O)N(c2ccccc2)N(c2ccccc2)C1=O | inactive | inactive | inactive | inactive | inactive | inactive | inactive | inactive | inactive | inactive | inactive | inactive | inactive | inactive | inactive | 
17 | NC(=O)N[C@@H](CCC(=O)O)C(=O)O | inactive | inactive | inactive | inactive | inactive | inactive | inactive | inactive | inactive | inactive | inactive | inactive | inactive | inactive | inactive | 
18 | COc1ccc(O)cc1 | inactive | inactive |  | inactive |  | inactive | inactive |  | inactive | inactive | inactive | inactive |  |  | inactive | 
19 | CN1CC(=O)NC1=N | inactive | inactive | inactive | inactive | inactive | inactive | inactive | inactive | inactive | inactive | inactive | inactive | inactive |  | inactive | 
